This is an account of results in PubChem BioAssay (NCATS).

Records with an inconclusive call do not appear. Activity calls are given as the source filed them. The call rests on the fitted dose curve; in most records, active means well fitted curve in the direction sought with a large enough effect; inconclusive means small, poorly fitted or top-dose-only effect, or another doubt; inactive means no such curve, though single readings can be large; an effect the other way counts as inactive or inconclusive.

Experiment [1] has as its system Nanoluciferase (engineered Oplophorus gracilirostris luciferase). Nature of the experiment: Primary Nanoluciferase (NLuc) qHTS assay for identification of artifact compounds. (AID 1845222). The following applies: NLuc-conditioned medium, Nano-Glo luminescence, 5 min; series mostly up to 54.1 µM. The essentials:
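Compounds are pinned into diluted (1:55) conditioned medium of NLuc-expressing S16 cells and held 15 min at room temperature protected from light. Nano-Glo substrate follows, and luminescence is read 5 min later.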

Experiment [2] is described as follows: Primary redox qHTS assay for identification of artifact compounds. (AID 1845223). The following applies: Amplex Red/HRP redox cycling with DTT, fluorescence; series mostly up to 53.8 µM. The essentials:
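Amplex Red (25 uM) and HRP (250 mU/mL) in HBSS, with compounds for 15 min, then 250 uM DTT for 30 min, room temperature, dark. Fluorescence 525/598 nm read; normalized to DMSO and 10 uM DA3003; Hill fit.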
Background: qHTS replaces the single test concentration by a dilution series.

A short description of experiment [3]: Quantitative High-Throughput drug screen in 47 multiple myeloma cell lines against the NCATS MIPE library collection: EJM_DSMZ cell viability assay (AID 1918926; further: nearly all actives have a fitted effect of over 30% in size). Particulars: EJM myeloma cell viability, CellTiter-Glo ATP, 48 h; series mostly up to 45.8 µM. The gist of the method: (§1)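 We plated 500 myeloma cells per well, pinned in MIPE 4.0 compounds, and incubated for 48 hours at 37C. ATP was then quantified with CellTiter-Glo, with DMSO and media-only wells defining 100% and 0%.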
(In general: In ATP-based viability assays light output follows the ATP content of the culture.)

Experiment [4] can be described thus: Quantitative High-Throughput drug screen in 47 multiple myeloma cell lines against the NCATS MIPE library collection: ARP1_JJKsccF8 cell viability assay (AID 1918928; further: nearly all actives have a fitted effect of over 40% in size). The following applies: ARP1 myeloma cells viability, CellTiter-Glo ATP, 48 h; series mostly up to 45.8 µM. The gist of the method: (§2)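 Myeloma cells at 500 per well in 1536-well format treated with MIPE 4.0 library by pin transfer for 48 h at 37C, 5% CO2. Viability from ATP luminescence (CellTiter-Glo), normalized to DMSO (100%) and media-only (0%) wells.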

A short description of experiment [5]: Quantitative High-Throughput drug screen in 47 multiple myeloma cell lines against the NCATS MIPE library collection: ARD_JJKsccE7 cell viability assay (AID 1918929). The following applies: ARD myeloma cell line viability, CellTiter-Glo, 48 h; series mostly up to 45.8 µM. The essentials: as §1
Experiment [6] is described as follows: Quantitative High-Throughput drug screen in 47 multiple myeloma cell lines against the NCATS MIPE library collection: JIM3_ECACC cell viability assay (AID 1918963; further: nearly all actives have a fitted effect of over 35% in size). The following applies: JIM3 myeloma viability, CellTiter-Glo ATP, 48 h; series mostly up to 45.8 µM. The gist of the method: (§3)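 Luminescent ATP measurement with CellTiter-Glo gives viability, scaled between DMSO-only wells (100%) and media-only wells (0%). Cells, 500 per well, faced library compounds for 48 hours at 37C.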

A short description of experiment [7]: Quantitative High-Throughput drug screen in 47 multiple myeloma cell lines against the NCATS MIPE library collection: JIM1_ECACC cell viability assay (AID 1918964; further: potency means the concentration at half of the fitted maximal effect). Particulars: JIM1 myeloma viability, CellTiter-Glo ATP luminescence, 48 h; series mostly up to 45.8 µM. The essentials: as §1
Experiment [8] is described as follows: Quantitative High-Throughput drug screen in 47 multiple myeloma cell lines against the NCATS MIPE library collection: JJN3_DSMZ cell viability assay (AID 1918966; further: nearly all actives have a fitted effect of over 50% in size). Particulars: JJN3 myeloma cells viability, CellTiter-Glo ATP, 48 h; series mostly up to 45.8 µM. The gist of the method: as §1
Experiment [9] can be described thus: Quantitative High-Throughput drug screen in 47 multiple myeloma cell lines against the NCATS MIPE library collection: H1112_PLB cell viability assay (AID 1918967; further: nearly all actives have a fitted effect of over 30% in size). Particulars: H1112 myeloma cells viability, ATP luminescence, 48 h; series mostly up to 45.8 µM. The gist of the method: as §1
Experiment [10] in a line: Quantitative High-Throughput drug screen in 47 multiple myeloma cell lines against the NCATS MIPE library collection: KMS27_JCRB cell viability assay (AID 1918970). Further: nearly all actives have a fitted effect of over 30% in size. Particulars: KMS27 myeloma cells, CellTiter-Glo ATP viability, 48 h; series mostly up to 45.8 µM. The essentials:
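Luminescent ATP read-out (CellTiter-Glo, 5 min at room temperature) after 48 h compound exposure of 500 KMS27_JCRB cells per well; DMSO wells define full viability and media-only wells zero.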

Experiment [11] can be described thus: Quantitative High-Throughput drug screen in 47 multiple myeloma cell lines against the NCATS MIPE library collection: FR4_PLB cell viability assay (AID 1918924; further: nearly all actives have a fitted effect of over 35% in size). The following applies: FR4_PLB myeloma cells viability, CellTiter-Glo ATP, 48 h; series mostly up to 45.8 µM. The essentials: as §3
Experiment [12] is described as follows: Quantitative High-Throughput drug screen in 47 multiple myeloma cell lines against the NCATS MIPE library collection: AMO1_DSMZ cell viability assay (AID 1918927; further: nearly all actives have a fitted effect of over 30% in size). Particulars: AMO1 myeloma cells viability, CellTiter-Glo ATP luminescence, 48 h; series mostly up to 45.8 µM. The gist of the method:
as §1

Experiment [13] can be described thus: Quantitative High-Throughput drug screen in 47 multiple myeloma cell lines against the NCATS MIPE library collection: Karpas620_DSMZ cell viability assay (AID 1918959). Further: nearly all actives have a fitted effect of over 30% in size. Particulars: Karpas620 myeloma viability, CellTiter-Glo ATP luminescence, 48 h; series mostly up to 45.8 µM. The gist of the method: as §3
Experiment [14] can be described thus: Quantitative High-Throughput drug screen in 47 multiple myeloma cell lines against the NCATS MIPE library collection: KMM1_JCRB cell viability assay (AID 1918960). The following applies: KMM1 myeloma viability, CellTiter-Glo ATP luminescence, 48 h; series mostly up to 45.8 µM. The essentials: as §2
Experiment [15] is described as follows: Quantitative High-Throughput drug screen in 47 multiple myeloma cell lines against the NCATS MIPE library collection: Karpas25_ECACC cell viability assay (AID 1918968; further: potency means the concentration at half of the fitted maximal effect; nearly all actives have a fitted effect of over 35% in size). Particulars: Karpas25 myeloma viability, CellTiter-Glo ATP, 48 h. The gist of the method:
as §1

A short description of experiment [16]: Quantitative High-Throughput drug screen in 47 multiple myeloma cell lines against the NCATS MIPE library collection: KMS12BM_JCRB cell viability assay (AID 1918971). Further: nearly all actives have a fitted effect of over 35% in size. Particulars: KMS12BM myeloma viability, CellTiter-Glo ATP, 48 h; series mostly up to 45.8 µM. The essentials:
as §3

As to `CCOC(=O)c1cncn1C(C)c1ccccc1` (stereo unspecified), the call in experiment [1] and in [2] was inactive.
`CC[C@H]1C[C@H]2[C@@H]3CCC4=CC(=O)CC[C@@H]4[C@H]3CC[C@]2(C)[C@H]1O`: the call in experiment [1] and in experiment [2] was inactive.
For the compound `O=C(O)c1nn(Cc2ccc(Cl)cc2Cl)c2ccccc12`, the Potency result in [3], in experiment [4], in experiment [5], in experiment [6], in [7] and in experiment [8] was “inactive” in each case. Further, the Potency entry in experiment [9] and in [10] was “inactive” throughout.
As to `COc1ccc(C(=O)N2CCCC2=O)cc1`, the Potency entry in experiment [11], in [3], in experiment [12], in experiment [13], in experiment [6] and in experiment [8] was “inactive” in each case. The Potency entry in [9] and in experiment [16] was “inactive” throughout. In addition, the Potency in [14] is 1.87 µM (active); in [7] it was 3.32 µM (active); in [15] it was 0.935 µM (active).
In the case of `COc1ccc2c(C(=O)c3ccc(Cl)cc3)c(C)n(CC(=O)O)c2c1`, in [1], the compound was classed as inactive.
Take `O=C(N[C@H]1N=C(c2ccccc2F)c2cccc3c2N(CC3)C1=O)c1cc2ccccc2[nH]1`: the call in experiment [1] and in experiment [2] was inactive.
